This passage reports Potency, outcome and activity change, positive = activation results from PubChem BioAssay (Tox21).

The nature of assay [1]: qHTS assay to identify small molecule agonists of the hypoxia (HIF-1) signaling pathway - cell viability counter screen (AID 1224844; calls by dose curve; note: nearly all actives have a fitted effect of over 50% in size). In a few lines:
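Luminescent ATP content (CellTiter-Glo, 30 min, room temperature) served as the viability measure in HRE-bla ME-180 cells exposed to compounds for 17 hrs in low-serum medium (0.5% dialyzed FBS).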
(In qHTS, concentration-response curves come from the screen itself.)

Assay [2] is described as follows: qHTS assay to identify small molecule agonists of H2AX (AID 1224845; active = well fitted activation curve with a large enough effect in the signal ratio in the repeat runs, not every such curve was filed as active; the % refers to the signal ratio; note: potency is the fitted concentration of half-maximal effect). In a few lines:
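Wild-type CHO-K1 cells, plated overnight, exposed 3hr at 37C to 15 concentrations (0.76% DMSO final). Lysed, then HTRF anti-pH2AX (S139) cryptate and anti-H2AX-d2 antibodies, 24 hr room temperature; 665/620 nm emission read.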

A short description of assay [3]: qHTS assay to identify small molecule agonists of the hypoxia (HIF-1) signaling pathway (AID 1224846; active = well fitted activation curve with a large enough effect in the signal ratio in the repeat runs, not every such curve was filed as active; the % refers to the signal ratio). The procedure, abridged:
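Measured by blue/green FRET after loading CCF4-AM: beta-lactamase expressed from a hypoxia response element in ME-180 cells. Test agents were delivered in DMSO and left 17 hrs; cells had been plated 5 hrs earlier in low-serum (0.5% dialyzed FBS) medium.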

Assay [4] is described as follows: qHTS assay to identify small molecule agonists of H2AX - cell viability counter screen (AID 1224847; calls by dose curve; note: top concentration of the series differs between compounds; nearly all actives have a fitted effect of over 30% in size). The procedure, abridged: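 Counter-screen for viability: CellTiter-Glo ATP luminescence read after 3 h compound treatment (15-point titration, 0.76% DMSO final) of CHO-K1 cells at 37C, with 30 min room-temperature reagent incubation.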
Assay [5] is described as follows: qHTS assay to identify small molecule agonists of the estrogen related receptor (ERR) signaling pathway from Tox21 library (AID 1224849; calls by dose curve; note: nearly all actives have a fitted effect of over 15% in size). The following applies: ERR reporter cell line, ONE-Glo luciferase, 18 h. The procedure, abridged:
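We plated ERR reporter cells, waited 6 h, added compounds in DMSO by pin tool and incubated them 18 h at 37 C. ONE-Glo was then added and luminescence read after 30 min.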

The nature of assay [6]: qHTS RealTime-Glo MT Cell Viability Assay in HepG2 cells - 24 hour (AID 1224867). Note: nearly all actives have a fitted effect of over 50% in size. The procedure, abridged:
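HepG2 cells were seeded at 600 cells/well together with NanoLuc luciferase and a cell-permeant prosubstrate, preincubated 5 h at 37 C/5% CO2, then pin-dosed with compounds in DMSO. Nonlytic luminescence from viable cells was read at each time point.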

A short description of assay [7]: qHTS RealTime-Glo MT Cell Viability Assay in HEK293 cells - 32 hour (AID 1224868). Note: top concentration of the series differs between compounds; nearly all actives have a fitted effect of over 50% in size. The procedure, abridged: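 HEK293 cells were seeded at 600 cells/well together with NanoLuc luciferase and cell-permeant prosubstrate, preincubated 5 h at 37 C/5% CO2, then given compound in DMSO by pintool. Luminescence from viable-cell prosubstrate reduction was read repeatedly over 40 h.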

Assay [8] in a line: A CellTox Green Cytotoxicity Assay to monitor cytotoxicity in HEK293 cells - 0 hour (AID 1224869). Note: nearly all actives have a fitted effect of over 50% in size. The procedure, abridged: (§1)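 Each value comes from one timepoint of a single continuous run in which HEK293 cells with CellTox Green were exposed to compound for up to 40 h at 37 C, dye fluorescence rising with cell death.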
A short description of assay [9]: qHTS RealTime-Glo MT Cell Viability Assay in HepG2 cells - 40 hour (AID 1224870). Note: nearly all actives have a fitted effect of over 50% in size. In a few lines: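 HepG2 cells (600/well) mixed with RealTime-Glo MT reagent, settled 5 h at 37 C/5% CO2 before compound addition. Nonlytic NanoLuc luminescence from viable-cell prosubstrate reduction read repeatedly during 40 h treatment at 37 C.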
Assay [10] is described as follows: A CellTox Green Cytotoxicity Assay to monitor cytotoxicity in HEK293 cells - 40 hour (AID 1224871). Note: nearly all actives have a fitted effect of over 45% in size. In a few lines: as §1

“And” between values parts separate entries of the source, which are not always exact repeats. Equal values may be shown once. Records with an inconclusive call do not appear. Some compounds were tested as several samples or in several runs, with calls that do not always agree. The source made the active and inactive calls. Unless noted, calls come from the whole dose curve; as a rule, active = well fitted curve in the direction sought with a large enough effect in the repeat runs; inconclusive = weak or mixed curves; inactive = no such curve, though single readings can be large; an effect the other way counts as inactive or inconclusive.
% is set by controls: 0 for no effect and ±100 for the full control effect.

`Nc1nc(N)nc(NC2CC2)n1`: the Potency entry in assay [1], in assay [2], in assay [4], in assay [7], in assay [8] and in assay [10] was “inactive” in each case. Further, the molecule was called inactive in assay [3], in assay [6] and in assay [9]. Also, the activity change, positive = activation in assay [5] (at 42.5 µM (top of the series)) is 7.96% (inactive); in assay [5] (at 92.4 µM (top of the series)), -4.5% (inactive) and 0.923% (inactive).
Consider `CNC(=O)O/N=C/C(C)(C)SC`, for which the Potency entry in assay [1], in [2], in [4], in assay [7], in assay [8] and in [10] was “inactive” in each case. Also, the call in assay [3], in [6] and in [9] was inactive. The activity change, positive = activation in [5] (at 92.4 µM (top of the series)) was 5.2% (inactive) and 5.41% (inactive).
On to `OC[C@@H](O)[C@H]1O[C@@H]2O[C@H](C(Cl)(Cl)Cl)O[C@@H]2[C@H]1O`, for which the Potency result in assay [1], in [2], in assay [4], in assay [7], in assay [8] and in assay [10] was “inactive” in each case. Further, the molecule was classed as inactive in assay [3], in [6] and in assay [9]. Besides, the activity change, positive = activation in assay [5] (at 92.4 µM (top of the series)) was 4.33% (inactive) and 6.3% (inactive).
On to `ClC(Cl)c1ccccc1`, for which the Potency result in [1], in [2], in assay [4], in [7], in assay [8] and in [10] was “inactive” each time. In addition, the call in [3], in assay [6] and in [9] was inactive. Further, the activity change, positive = activation in assay [5] (at 92.4 µM (top of the series)) is 8.64% (inactive) and 1.48% (inactive).
As to `CN(C)NC(=O)CCC(=O)O`, the Potency entry in assay [1], in [2], in assay [4], in assay [7], in [8] and in assay [10] was “inactive” in each case. Also, the molecule was called inactive in assay [3], in [6] and in assay [9]. In addition, in assay [5] (at 92.4 µM (top of the series)), the activity change, positive = activation is 4.6% (inactive) and 12.8% (active).
Turning to `CNC(=O)O/N=C/C(C)(C)S(C)(=O)=O`, the Potency entry in [1], in assay [2], in assay [4], in assay [7], in assay [8] and in assay [10] was “inactive” each time. In addition, the outcome in assay [3], in assay [6] and in assay [9] was inactive.
Regarding `Cc1cc(Cl)ccc1OC(C)C(=O)O` (stereo not given), the Potency result in assay [1], in assay [2], in assay [4], in [7], in assay [8] and in [10] was “inactive” throughout. The molecule was classed as inactive in [3], in [6] and in assay [9].
On to `Cc1ccc(N)cc1`, for which the Potency entry in assay [1], in assay [2], in assay [4], in [7], in assay [8] and in assay [10] was “inactive” in each case. The molecule was called inactive in assay [3], in [6] and in assay [9]. Besides, the activity change, positive = activation in assay [5] (at 92.4 µM (top of the series)) was 14.9% (active) and 11.9% (inactive).
As for `COS(=O)(=O)OC`, the Potency entry in [1], in assay [2], in assay [4], in assay [7], in assay [8] and in assay [10] was “inactive” each time. Also, the molecule was classed as inactive in [3], in assay [6] and in assay [9].
On to `CN(C)C(=O)Cl`, for which the Potency entry in assay [1], in assay [4], in [7], in [8] and in assay [10] was “inactive” throughout. The call in [3], in [6] and in assay [9] was inactive. Also, the activity change, positive = activation in assay [5] (at 92.4 µM (top of the series)) is 5.68% (inactive) and 6.16% (inactive).
Consider `CCCCC(CC)C(=O)Cl` (stereo not given), for which the Potency result in [1], in [2], in assay [4], in assay [7], in assay [8] and in [10] was “inactive” throughout. In addition, the molecule was classed as inactive in [3], in [6] and in assay [9].
On to `CCCOC(=O)c1ccccc1C(=O)OCCC`, for which the Potency entry in [1], in assay [2], in assay [4], in assay [7], in [8] and in assay [10] was “inactive” in each case. Besides, the call in assay [3], in assay [6] and in [9] was inactive.
Consider `O=[N+]([O-])c1ccc(Cl)c(Cl)c1`, for which the Potency entry in assay [1], in assay [4], in assay [7], in [8] and in assay [10] was “inactive” throughout. Further, the molecule was classed as inactive in assay [3], in [6] and in assay [9]. Besides, the activity change, positive = activation in [5] (at 92.4 µM (top of the series)) was -0.469% (inactive) and -6.92% (inactive).
As to `CNC(=O)Oc1cccc2ccccc12`, the Potency entry in assay [1], in assay [4], in assay [7], in assay [8] and in assay [10] was “inactive” in each case. For the same molecule, the Potency in assay [2] was 99.8 µM (active) and inactive. In addition, the result in [3], in assay [6] and in [9] was inactive.
Turning to `C=CCN=C=S`, the Potency entry in assay [1], in assay [4], in [7], in [8] and in assay [10] was “inactive” throughout. Besides, the call in [3], in assay [6] and in assay [9] was inactive. In assay [5] (at 92.4 µM (top of the series)), the activity change, positive = activation was 10.8% (inactive) and 0.847% (inactive).
With `O=C(O)C(Br)Br`, the Potency result in assay [1], in [2], in assay [4], in assay [7], in assay [8] and in assay [10] was “inactive” each time. The outcome in assay [3], in [6] and in assay [9] was inactive.
In the case of `CN(C)CCC#N`, the Potency result in assay [1], in [2], in assay [4], in assay [7], in [8] and in [10] was “inactive” each time. In addition, the molecule was called inactive in [3], in assay [6] and in [9].
On to `COP(=S)(OC)SCN1C(=O)c2ccccc2C1=O`, for which the Potency result in [1], in assay [2], in [4], in [7], in assay [8] and in [10] was “inactive” throughout. The molecule was classed as inactive in assay [3], in [6] and in assay [9].
Take `FC(F)(F)c1ccc(Cl)cc1`: the Potency entry in assay [1], in [2], in assay [4], in assay [7], in assay [8] and in assay [10] was “inactive” throughout. For the same molecule, the molecule was classed as inactive in [3], in assay [6] and in [9].
For `OCC(O)CCl` (stereo not given), the Potency result in assay [1], in assay [2], in assay [4], in assay [7], in [8] and in assay [10] was “inactive” in each case. The molecule was called inactive in assay [3], in assay [6] and in assay [9].
`Cc1cccc(C)c1N`: the Potency result in assay [1], in assay [2], in [4], in [7], in [8] and in assay [10] was “inactive” in each case. Besides, the result in assay [3], in assay [6] and in [9] was inactive.
On to `O=C(O)COc1ccccc1`, for which the Potency result in assay [1], in assay [2], in [4], in [7], in [8] and in assay [10] was “inactive” in each case. Besides, the call in [3], in assay [6] and in [9] was inactive.
